# Source: ChEMBL document CHEMBL3988442, “University of Dundee, Small-Polar-MMV Screening Library” (2021)
# Molecular target: T1, Tyrosyl-tRNA synthetase, putative (Trypanosoma cruzi (strain CL Brener)) (UniProt Q4DSP6)
# T1 sequence (whole entry): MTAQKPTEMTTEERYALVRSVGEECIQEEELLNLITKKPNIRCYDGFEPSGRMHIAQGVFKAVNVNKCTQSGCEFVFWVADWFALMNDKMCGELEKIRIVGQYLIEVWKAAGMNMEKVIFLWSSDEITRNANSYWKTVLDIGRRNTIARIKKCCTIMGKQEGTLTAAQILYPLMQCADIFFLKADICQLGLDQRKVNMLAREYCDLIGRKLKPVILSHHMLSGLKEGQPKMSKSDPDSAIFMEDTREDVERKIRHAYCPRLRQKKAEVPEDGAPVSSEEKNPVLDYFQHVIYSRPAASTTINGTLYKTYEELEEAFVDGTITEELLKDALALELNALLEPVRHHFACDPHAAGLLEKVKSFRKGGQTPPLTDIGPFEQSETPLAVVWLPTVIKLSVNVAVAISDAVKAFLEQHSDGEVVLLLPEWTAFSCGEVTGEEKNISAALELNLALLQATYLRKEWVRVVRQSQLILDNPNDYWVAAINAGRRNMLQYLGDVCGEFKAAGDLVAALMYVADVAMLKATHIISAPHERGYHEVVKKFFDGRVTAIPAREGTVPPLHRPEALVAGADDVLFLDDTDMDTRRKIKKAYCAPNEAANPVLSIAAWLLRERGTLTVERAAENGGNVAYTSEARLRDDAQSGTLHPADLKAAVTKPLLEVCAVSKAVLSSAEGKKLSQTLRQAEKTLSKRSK
# Assay: Trypanosoma cruzi tyrosyl tRNA synthetase (TcYRS) SOP
# Assay type: functional
# Parameters: scale not given: direction of the effect not stated beside the values
# Conditions: 30 µM
row,SMILES,Percent Effect [%]
1,O=C(c1cnccn1)N1CCOCC2(CCN(C3CCOCC3)C2)C1 (stereo not given),15.4
2,CC(C)OCc1ncn2c1CN(Cc1cccs1)CCC2,2.56
3,O=C(CCN1CCC(C(=O)c2cc(F)ccc2F)CC1)NC1CC1,15.6
4,CCCC(NC(=O)c1cc(C)ccc1C)c1nnn[nH]1 (stereo not given),13.6
5,Cc1ncc(CNC(=O)CCOc2ccccc2)c(C2CCCN2C)n1 (stereo not given),1.3
6,CCCc1noc(CCC(=O)N2CCCC2c2noc(C3CC3)n2)n1 (stereo not given),1.27
7,CCn1ccnc1CN1CCN(CCOc2ccccc2OC)CC1,7.32
8,COc1ccc(CN2CCn3cc(CN4CCCCC4)nc3C2)cc1,-8.97
9,N#CC1(C(=O)N2CCN(Cc3ccon3)CC2)CCC1,1.27
10,CN1CCOC(CNCc2coc(-c3ccccc3)n2)C1 (stereo not given),13.9
11,O=C(C1=CC2(CCNCC2)c2ccccc21)N1CCCC1,2.5
12,COc1ccc(CCN2CCCC2Cn2nc(C)nc2C)cc1 (stereo not given),8.86
13,Cc1ccc(NC(=O)NCCCc2n[nH]c(N)c2C#N)cc1,11.4
14,Cc1cc(C)cc(NC(=O)CN2CCCC(n3cncn3)C2)c1 (stereo not given),15.8
15,CC(CNc1cncc(-n2cccn2)n1)N(C)c1ccccc1 (stereo not given),0
16,CCC(C)(C)NC(=O)CN(C)C(c1cccc(F)c1)c1ccccn1 (stereo not given),7.32
17,O=C(C1CCOCC1)N1CCC2(CC1)CC(Oc1ccccc1)CO2 (stereo not given),16.1
18,CCOc1cc(C(=O)N2CCCC(c3noc(C)n3)C2)ccn1 (stereo not given),11.1
19,O=C1[C@@H]2CCN(Cc3ccoc3)C[C@@H]2OCCN1Cc1cccnc1,1.28
20,Cc1cc(C)n(CC2CCCN2C(=O)CCCc2ccccn2)n1 (stereo not given),4.88

row,SMILES,Percent Effect [%]
1,O=C(Nc1nc2c(s1)CCC2)c1cccnc1N1CCOCC1,-2.6
2,Cc1ncsc1C(=O)NC1CCN(Cc2cccnc2)CC1,14.6
3,CCN1CCN(c2ncc(-c3cc(C)no3)c(-c3ccc(C)s3)n2)CC1,11.7
4,COc1ccc(C2CCCN2C(=O)NCCNc2ncccn2)cc1 (stereo not given),12.5
5,COCCN1C(=O)C[C@H]2[C@H]1CCN2Cc1ccc(OC)cc1,6.41
6,O=C(NCCc1cccs1)[C@H]1CO[C@H]2CCNC[C@H]2C1,10.3
7,Cc1cnn(CCNCc2ccc(OCc3csc(C)n3)cc2)c1,11.1
8,O=C(CN1CCCC(O)C1)NC(=O)NCc1cccs1 (stereo not given),7.79
9,Cc1cc(C[S+]([O-])CC(=O)Nc2c(C)cccc2C)no1 (stereo not given),9.76
10,COCCN1CCC2(CC1)CC(COC)N(c1ncccn1)C2 (stereo not given),3.7
11,Cc1noc([C@H]2C[C@H]3OCC[C@H]3N(S(=O)(=O)C3CC3)C2)n1,18.5
12,O=C(Cc1cccc(F)c1)NCCNCc1ccco1,2.44
13,CC(=O)Nc1cccc(C(=O)Nc2cnc3n2CCCC3)c1,5.13
14,Cc1nc(C)n(CC2CCCN2CC(=O)NCc2ccco2)n1 (stereo not given),-2.5
15,O=C(c1n[nH]c2ccccc12)N1CCCC1c1noc(C2CC2)n1 (stereo not given),13.9
16,Cn1cc(N2CCCC(NCc3cccc4c3OCCCO4)C2)cn1 (stereo not given),23.5
17,CC(C)c1noc(C(C)N2CCN(CCN3CCCC3=O)CC2)n1 (stereo not given),1.24
18,Cc1cc(S(=O)(=O)N2CCCc3ccc(F)cc32)sc1C(=O)O,-33.3
19,Cc1nc(C2CCCN2CCCNS(C)(=O)=O)no1 (stereo not given),19.5
20,Cc1ncsc1CN1CC[C@H]2OCC[C@@]2(C(=O)NC(C)C)C1,-8.97

# Molecular target: Chromo domain-containing protein 1 (Saccharomyces cerevisiae (strain ATCC 204508 / S288c) (Baker's yeast)) (UniProt P32657)
# Assay: ScCHD-1 Enzyme Inhibition Assay; also: in the data most compounds retested in dose-response had high values
# Assay type: functional
# Parameters: scale not given: direction of the effect not stated beside the values
# Conditions: 30 µM
# Sequence of Chromo domain-containing protein 1 (Saccharomyces cerevisiae (strain ATCC 204508 / S288c) (Baker's yeast)) (P32657 whole entry, the tested form may be a part): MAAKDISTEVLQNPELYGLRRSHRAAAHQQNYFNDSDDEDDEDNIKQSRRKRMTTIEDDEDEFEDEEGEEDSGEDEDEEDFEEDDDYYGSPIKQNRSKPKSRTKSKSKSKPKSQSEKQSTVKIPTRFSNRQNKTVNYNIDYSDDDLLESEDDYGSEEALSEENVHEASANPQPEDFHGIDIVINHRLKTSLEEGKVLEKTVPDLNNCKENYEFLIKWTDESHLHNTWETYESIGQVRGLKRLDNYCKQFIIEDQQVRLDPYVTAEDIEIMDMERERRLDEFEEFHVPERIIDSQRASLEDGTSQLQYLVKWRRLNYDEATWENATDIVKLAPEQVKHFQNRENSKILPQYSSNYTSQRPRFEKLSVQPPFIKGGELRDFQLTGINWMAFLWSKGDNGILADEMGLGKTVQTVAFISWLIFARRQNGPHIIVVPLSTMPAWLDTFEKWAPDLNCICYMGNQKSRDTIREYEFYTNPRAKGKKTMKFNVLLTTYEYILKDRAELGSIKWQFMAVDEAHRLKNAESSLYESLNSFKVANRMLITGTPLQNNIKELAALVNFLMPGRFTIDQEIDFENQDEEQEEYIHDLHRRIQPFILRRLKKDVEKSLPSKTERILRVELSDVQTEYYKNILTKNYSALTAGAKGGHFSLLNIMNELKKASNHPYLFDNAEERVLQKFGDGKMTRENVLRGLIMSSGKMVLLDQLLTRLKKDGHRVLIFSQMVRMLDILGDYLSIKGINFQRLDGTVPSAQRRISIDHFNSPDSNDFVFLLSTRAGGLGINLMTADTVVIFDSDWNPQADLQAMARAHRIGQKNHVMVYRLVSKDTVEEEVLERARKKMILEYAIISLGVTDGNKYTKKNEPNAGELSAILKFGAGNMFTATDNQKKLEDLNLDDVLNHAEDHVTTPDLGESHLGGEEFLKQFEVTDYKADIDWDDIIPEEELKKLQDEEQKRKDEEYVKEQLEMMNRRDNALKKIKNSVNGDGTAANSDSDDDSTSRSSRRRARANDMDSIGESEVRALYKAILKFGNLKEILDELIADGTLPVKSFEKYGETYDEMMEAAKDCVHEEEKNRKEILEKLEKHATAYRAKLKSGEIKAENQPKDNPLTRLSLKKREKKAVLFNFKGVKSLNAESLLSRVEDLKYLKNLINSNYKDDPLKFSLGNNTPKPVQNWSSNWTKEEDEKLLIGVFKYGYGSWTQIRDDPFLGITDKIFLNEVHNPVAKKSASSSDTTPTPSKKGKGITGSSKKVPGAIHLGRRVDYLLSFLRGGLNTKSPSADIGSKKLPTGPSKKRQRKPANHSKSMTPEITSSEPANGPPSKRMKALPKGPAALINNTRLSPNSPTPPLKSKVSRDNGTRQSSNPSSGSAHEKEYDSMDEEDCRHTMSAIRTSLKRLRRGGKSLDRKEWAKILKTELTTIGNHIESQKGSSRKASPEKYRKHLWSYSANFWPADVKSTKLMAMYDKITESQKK
row,SMILES,Percent Effect [%]
1,O=C(c1cnccn1)N1CCOCC2(CCN(C3CCOCC3)C2)C1 (stereo not given),-9.96
2,CC(C)OCc1ncn2c1CN(Cc1cccs1)CCC2,-2.17
3,O=C(CCN1CCC(C(=O)c2cc(F)ccc2F)CC1)NC1CC1,-3.85
4,CCCC(NC(=O)c1cc(C)ccc1C)c1nnn[nH]1 (stereo not given),-1.49
5,Cc1ncc(CNC(=O)CCOc2ccccc2)c(C2CCCN2C)n1 (stereo not given),-1.9
6,CCCc1noc(CCC(=O)N2CCCC2c2noc(C3CC3)n2)n1 (stereo not given),-2.93
7,CCn1ccnc1CN1CCN(CCOc2ccccc2OC)CC1,-2.76
8,COc1ccc(CN2CCn3cc(CN4CCCCC4)nc3C2)cc1,-2.75
9,N#CC1(C(=O)N2CCN(Cc3ccon3)CC2)CCC1,-3.39
10,CN1CCOC(CNCc2coc(-c3ccccc3)n2)C1 (stereo not given),-5.22
11,O=C(C1=CC2(CCNCC2)c2ccccc21)N1CCCC1,-6.64
12,COc1ccc(CCN2CCCC2Cn2nc(C)nc2C)cc1 (stereo not given),-5.44
13,Cc1ccc(NC(=O)NCCCc2n[nH]c(N)c2C#N)cc1,-3.94
14,Cc1cc(C)cc(NC(=O)CN2CCCC(n3cncn3)C2)c1 (stereo not given),-2.91
15,CC(CNc1cncc(-n2cccn2)n1)N(C)c1ccccc1 (stereo not given),-6.86
16,CCC(C)(C)NC(=O)CN(C)C(c1cccc(F)c1)c1ccccn1 (stereo not given),-2.33
17,O=C(C1CCOCC1)N1CCC2(CC1)CC(Oc1ccccc1)CO2 (stereo not given),-0.343
18,CCOc1cc(C(=O)N2CCCC(c3noc(C)n3)C2)ccn1 (stereo not given),-2.64
19,O=C1[C@@H]2CCN(Cc3ccoc3)C[C@@H]2OCCN1Cc1cccnc1,1.76
20,Cc1cc(C)n(CC2CCCN2C(=O)CCCc2ccccn2)n1 (stereo not given),-3.06

row,SMILES,Percent Effect [%]
1,O=C(Nc1nc2c(s1)CCC2)c1cccnc1N1CCOCC1,1.45
2,Cc1ncsc1C(=O)NC1CCN(Cc2cccnc2)CC1,-11.8
3,CCN1CCN(c2ncc(-c3cc(C)no3)c(-c3ccc(C)s3)n2)CC1,-15.6
4,COc1ccc(C2CCCN2C(=O)NCCNc2ncccn2)cc1 (stereo not given),-6.8
5,COCCN1C(=O)C[C@H]2[C@H]1CCN2Cc1ccc(OC)cc1,-5.69
6,O=C(NCCc1cccs1)[C@H]1CO[C@H]2CCNC[C@H]2C1,-2.47
7,Cc1cnn(CCNCc2ccc(OCc3csc(C)n3)cc2)c1,-5.91
8,O=C(CN1CCCC(O)C1)NC(=O)NCc1cccs1 (stereo not given),-1.85
9,Cc1cc(C[S+]([O-])CC(=O)Nc2c(C)cccc2C)no1 (stereo not given),-3.01
10,COCCN1CCC2(CC1)CC(COC)N(c1ncccn1)C2 (stereo not given),1.23
11,Cc1noc([C@H]2C[C@H]3OCC[C@H]3N(S(=O)(=O)C3CC3)C2)n1,-0.433
12,O=C(Cc1cccc(F)c1)NCCNCc1ccco1,-7.92
13,CC(=O)Nc1cccc(C(=O)Nc2cnc3n2CCCC3)c1,-3.23
14,Cc1nc(C)n(CC2CCCN2CC(=O)NCc2ccco2)n1 (stereo not given),-3.99
15,O=C(c1n[nH]c2ccccc12)N1CCCC1c1noc(C2CC2)n1 (stereo not given),-5.81
16,Cn1cc(N2CCCC(NCc3cccc4c3OCCCO4)C2)cn1 (stereo not given),-7.98
17,CC(C)c1noc(C(C)N2CCN(CCN3CCCC3=O)CC2)n1 (stereo not given),0.594
18,Cc1cc(S(=O)(=O)N2CCCc3ccc(F)cc32)sc1C(=O)O,-2.04
19,Cc1nc(C2CCCN2CCCNS(C)(=O)=O)no1 (stereo not given),-5.18
20,Cc1ncsc1CN1CC[C@H]2OCC[C@@]2(C(=O)NC(C)C)C1,0.0917
